High-throughput results deposited in PubChem BioAssay by National Center for Advancing Translational Sciences (NCATS).
Epigenetic reg: Quantitative High-Throughput Screen for Regulators of Epigenetic Control; AID 1865, 2009; murine LDR cells, GFP reporter derepression, 30 h; actives 0.2% (n = 280,000); Potency, µM (highest dose often 53.9 µM), without a hit: top-dose GFP activation, most hits filed as activators; note: % of control where 0% means no effect; nearly all actives have a fitted effect of over 60% in size
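Readout is the number of GFP-expressing murine LDR cells, counted by cytometry following washing. Cells were treated with compound for 30 h at 37 C; the stably integrated CMV-GFP locus is normally silent.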
Nrf2 activator: qHTS of Nrf2 Activators | Potency, µM (titrated, usually from 46.1 µM), without a hit: top-dose activation, hits mostly activators | AREc32 ARE-luciferase reporter (MCF7-derived line), luminescence, 24 h | actives 0.31% (n = 410,000); note: % of control where 0% means no effect; nearly all actives have a fitted effect of over 65% in size
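Steps: seed AREc32_Fluc cells (1000/well, 5% FBS OPTI-MEM); incubate overnight at 37 deg C; add 23 nL compound; incubate 24 hr; add Steady-Glo; hold 30 min RT; read luminescence.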
PINK1 expr mod: A Quantitative High throughput Screen to Identify Chemical Modulators of PINK1 Expression. PINK1 immunofluorescence, high-content cytometry, 24 h. Potency, µM (top dose mostly 76.6 µM), inactives show top-dose activation (PINK1 increase), hits mostly activators. actives 0.2% (n = 410,000). AID 624263, 2012; active = well fitted activation curve with a large enough effect; inconclusive = small, poorly fitted or top-dose-only effect; cell line not stated here; note: % of control where 0% means no effect; nearly all actives have a fitted effect of over 65% in size
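Fluorescence from anti-PINK1 antibody, together with nuclear and cell stains, was scanned on a laser-scanning cytometer. Before staining, stable-line cells were incubated 24 hours with compounds at 5 concentrations; primary antibody 12 h at 10 degrees C.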
Nrf2 block: Nrf2 qHTS screen for inhibitors | A549 ARE-Fluc reporter, luciferase luminescence, 18-24 h | Potency, µM (titrated, usually from 46 µM), for the others: at the highest dose activity change, negative = inhibition, usual class: inhibitors | actives 2.1% (n = 360,000) | AID 504444, 2011; note: % is set by controls: 0 for no effect and ±100 for the full control effect; nearly all actives have a fitted effect of over 60% in size
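Cells were seeded and rested 2 h, then exposed to compounds for 18-24 h. CellTiter-Fluor was read first as a viability measure. BugLite was added 15 min before the final luminescent read of ARE-luciferase activity in A549 cells.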
A549 viability: Nrf2 qHTS screen for inhibitors: counterscreen for cytotoxicity; A549 ARE-Fluc cells, CellTiter-Fluor viability, 18-24 h; Potency, µM (titrated, usually from 46 µM), inactives show at the top dose activity change, negative = cytotoxicity, most hits filed as inhibitors; actives 0.16% (n = 390,000); AID 504648, 2011; note: % is set by controls: 0 for no effect and ±100 for the full control effect
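A549 ARE-Fluc cells in 5% FBS OPTI-MEM, 5000 cells/well, rested 2 h then exposed to compounds in concentration-response for 18-24 h at 37 °C. Viability by CellTiter-Fluor fluorescence (Ex 405/Em 525) after 30 min; luciferase luminescence (BugLite, 15 min, RT) read afterwards.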
Numbers without * were called inactive; ? = inconclusive; · = not tested or not shown; [ ] = another dose, or the depositor's remark. Only some compounds are listed: those with a hit (about 2.4% of all), similar ones and a draw of the others. Unless noted, calls come from the whole dose curve; as a rule, active = well fitted curve in the direction sought with a large enough effect; inconclusive = small, poorly fitted or top-dose-only effect, or another doubt; inactive = no such curve, though single readings can be large; an effect the other way counts as inactive or inconclusive. Potency is the fitted concentration of half-maximal effect.

SMILES | Epigenetic reg | Nrf2 activator | PINK1 expr mod | Nrf2 block | A549 viability
O=C(CSCc1ccc(Cl)cc1)Nc1cc([N+](=O)[O-])ccc1O | 1% | 4% | 14µM* | 15% | 8%
FC(F)(F)c1nc2nc(Cl)c(Cl)nc2[nH]1 | · | 4% | 1% | · | ·
Cn1nc(-c2ccc(F)cc2)nc2c(=O)n(C)c(=O)nc1-2 | · | · | -1% | 2.3µM* | 2.9µM*
CCCc1nnc(NC(=O)CCC(=O)N2CCN(Cc3ccc(Cl)cc3)CC2)s1 | · | 0% | 0% | 15µM* | -1%
Cc1ccccc1C1CC(=O)Oc2ccc(O)cc21 (stereo unspecified) | -3%[96.6 µM] | · | · | · | ·
O=c1[nH]c2ccccc2nc1/C=C(\O)c1cccs1 | 22µM* | ? | ? | ? | -10%
COc1cccc(-n2c(=O)c3sc4ccccc4c3n(CC(=O)Nc3ccc(F)cc3F)c2=O)c1 | ? | 3% | 8% | -22% | -7%
Cc1ccc(C(=O)Nc2cccc(-c3nc(CNC(=O)C4(C)CC4)c(C)o3)c2)s1 | · | · | 0% | · | ·
CCc1ccccc1NC(=O)c1sc(-n2nc(C)c(Cc3ccc4c(c3)OCO4)c2C)nc1C | -1% | 0% | 0% | 23% | 5%
CC1CCN(S(=O)(=O)c2cc(C(=O)N3CCN(c4ncccn4)CC3)ccc2Br)CC1 | -1% | 0% | 2% | 23µM* | 1%
Cc1noc(C)c1CC(=O)N1CCOc2c(cc(-c3nc4ccccc4s3)cc2OC2CCOC2)C1 (stereo unspecified) | · | · | 0% | · | ·
CCC(=O)Nc1nc2ccccc2n1Cc1ccc(Cl)cc1 | 3% | -2% | 11% | 21µM* | -7%
COC(=O)[C@@H]1C[C@@H](NC(=O)c2cnsn2)CN1Cc1ccc(Cl)cc1 | · | · | 0% | · | ·
O=C(Nc1ccc(Cl)cc1)Nc1nnc(-c2ccncc2)s1 | 0% | 1% | 7.9µM* | ? | ?
CCCN(CC(=O)Nc1ccccc1OC)C(=O)c1ccc2[nH]c3c(c2c1)CC(C)CC3 (stereo unspecified) | · | 2% | -2% | 23µM* | ?
COCCn1c(SCC(=O)/C=C2\N(C)c3ccccc3C2(C)C)nnc1-c1ccncc1 | -1% | -1% | 1% | 23µM* | -27%
O=C(NCCCCc1ccccc1)c1cccc(NC(=O)C2CCCCC2)c1 | · | 1% | 2% | ? | -1%
Cc1nn(CCc2nn[nH]n2)c2nc(-c3ccc(Br)cc3)cc(C(F)(F)F)c12 | 0% | 0% | 0% | 21µM* | ?
CC1CC=CC2C1C(=O)N(Cc1ccccc1)C2c1ccc(-c2ccc(N(C)C)cc2)cc1F (stereo unspecified) | · | · | · | ? | 10%
Cc1ccc(SC(=O)c2c([N+](=O)[O-])c(C)nn2C)cc1 | 22µM* | 9% | 4% | 7% | 10%
COc1ccc2cc(/C=N/NC(=O)c3c(Cl)cnn3C)c(Cl)nc2c1 | ? | 2% | ? | -14% | -1%
CCc1ccc(S(=O)(=O)/N=C2\C=C(Nc3ccc(O)cc3)C(=O)c3ccccc32)cc1 | · | -2% | -1% | 8.2µM* | 12µM*
COc1cccc(CC(=O)Nc2ccc3nc(Nc4cccc(C(F)(F)F)c4)cc(C)c3c2)c1 | -1% | -1% | 28% | ? | -28%
CN(C)CC(C)(O)c1ccc2c(c1)CN(Cc1cccn1-c1ncccn1)CCO2 (stereo unspecified) | · | · | -1% | · | ·
O=C(Nc1ccncc1)c1cccs1 | 5% | 1% | -1% | 8% | -5%
SMILES | Epigenetic reg | Nrf2 activator | PINK1 expr mod | Nrf2 block | A549 viability
CCOC(=O)[C@]1(C(NC(=O)OC)c2cccc(C)c2)CCCC1=O (stereo partly specified) | 0%[10.1 µM] | · | · | · | ·
O=[N+]([O-])c1cc([N+](=O)[O-])c2oc(-c3ccccc3)c(Br)c2c1O | · | 2% | 35µM* | -1% | ?
O=C(c1ccc2c(c1)N(Cc1ccc(F)cc1)CCS2)N1CCN(c2ccccc2)CC1 | 0% | 1% | 1% | 21µM* | ?
COc1ccc(C(=O)OCC(=O)c2cc(OC)ccc2OC)c(OC)c1 | -1% | 3% | 1% | · | 0%
O=c1oc(/C=C/c2ccc([N+](=O)[O-])s2)nc2ccccc12 | · | ? | 40µM* | 4% | 0%
COc1ccc(NC(=O)CCSc2ccc(C)cc2)cc1S(=O)(=O)Nc1ccccc1Cl | -1% | 0% | 2% | 23µM* | 2%
Cc1ccc(NS(=O)(=O)c2cc3c(cc2N(C)C)CCC(=O)N3)cc1C | · | · | · | 13% | 2%
CCN(CC)S(=O)(=O)c1ccc(/C=C/C(=O)Nc2ccc(F)cc2F)cc1 | -1% | 3% | 21% | ? | -3%
CN(C)c1oc(/C=C/c2ccc(F)cc2)nc1C#N | -5% | 20% | -1% | 23% | -5%
CC(C)(C)C(=O)Nc1ccc(N2CCN(c3ccc(C(F)(F)F)cn3)CC2)nc1 | 2% | 0% | 1% | ? | -11%
CC(=O)[C@@H]1[C@@H]2C(=O)N(Cc3ccccc3)C(=O)[C@@H]2C2c3ccccc3C=CN21 (stereo partly specified) | 1% | 0% | 11µM* | 2% | 0%[1.84 µM]
COc1cc(/C=C2/CCc3ccccc3C2=O)cc(OC)c1OC | 1% | ? | -4% | 15µM* | -17%
COc1ccc(-n2c(CNC(=O)c3cccc(OC)c3OC)nnc2SC)cc1 | · | · | 3% | · | ·
COc1ccc(CNc2oc(-c3ccc(COc4ccccc4C)o3)nc2C#N)cc1 | -2% | 0% | 5% | 21µM* | 0%
O=C(CNC(=O)c1ccc([N+](=O)[O-])cc1)OC(C(=O)Nc1cc(C(F)(F)F)ccc1Cl)c1ccccc1 (stereo unspecified) | · | · | · | -13% | 3%
O=[N+]([O-])c1cc(-c2nc(-c3ccccc3)no2)ccc1N1CCOCC1 | -3% | 7% | 1% | 23µM* | 0%
O=C(NN=Cc1ccc(N2CCOCC2)s1)c1ccc([N+](=O)[O-])cc1 | · | 1% | 16µM* | ? | ?
CN(C)S(=O)(=O)c1cccc(NC(=O)CSc2nc3ccccc3n2-c2ccccc2)c1 | 9% | 2% | 1% | 18µM* | ?
Clc1ccc(N2CCN(/N=C/c3cccnc3)CC2)cc1 | · | 0% | 0% | 8.2µM* | -7%
COc1ccc(C2Nc3ccccc3C(=O)N2Cc2ccccc2)cc1COc1ccc(NC(C)=O)cc1 (stereo unspecified) | · | · | · | 14% | -14%
CCOc1ccc(Nc2oc(-c3ccco3)nc2C#N)cc1 | -2% | 8% | -1% | -5% | -5%
